Measurements as given in the supplement of paper PMC8253809.

Legend:
Assay in all cases: growth inhibition (% activity, log2 RLU normalised to DMSO / staurosporine); higher = more growth inhibition
Details in all cases: 33 µM
[1] = test system: DIPGX29 (H3.3 K27M diffuse intrinsic pontine glioma line)
Summary of the method: (§1)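 On Geltrex-coated 384-well plates, pHGG cell lines and H9-derived neural stem cells were grown with approved drugs pinned in at a single final concentration of about 33 μM, in triplicate, for 7 days at 37 °C, 5% CO2. Per-plate normalisation of log2-transformed CellTiter-Glo luminescence to % activity between solvent and positive control wells followed. Each growth-inhibition value is the median over the replicates.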

[2] = test system: DIPGX37 (H3.3 K27M diffuse intrinsic pontine glioma line)
Summary of the method: as §1

[3] = test system: DIPGX7 (H3.3 K27M diffuse intrinsic pontine glioma line)
Summary of the method: as §1

[4] = test system: DIPGX9 (diffuse intrinsic pontine glioma line)
Summary of the method: as §1

[5] = test system: HGGX39 (paediatric high-grade glioma line)
Summary of the method: as §1

[6] = test system: HGGX6 (H3.3 G34R paediatric high-grade glioma line)
Summary of the method: as §1

[7] = test system: HNSC
Summary of the method: as §1

[8] = test system: SUDIPGIV (diffuse intrinsic pontine glioma line)
Summary of the method: as §1

[9] = test system: SUDIPGVI (diffuse intrinsic pontine glioma line)
Summary of the method: as §1

[10] = test system: SUDIPGXIII (diffuse intrinsic pontine glioma line)
Summary of the method: as §1

Structure (SMILES)	growth inhibition [1]	growth inhibition [2]	growth inhibition [3]	growth inhibition [4]	growth inhibition [5]	growth inhibition [6]	growth inhibition [7]	growth inhibition [8]	growth inhibition [9]	growth inhibition [10]
Nc1ccc(S(N)(=O)=O)cc1	-0.377%	1.14%	0.22%	1.31%	2.44%	0.596%	-1.62%	-1.35%	0.652%	1.2%
CC(C)(Sc1cc(C(C)(C)C)c(O)c(C(C)(C)C)c1)Sc1cc(C(C)(C)C)c(O)c(C(C)(C)C)c1	-2%	-0.535%	-0.766%	-0.47%	-0.682%	-1.24%	1.54%	-1.38%	-2.9%	1.85%
O=C1Cc2cc(CCN3CCN(c4nsc5ccccc45)CC3)c(Cl)cc2N1	1.66%	1.3%	10.1%	1.16%	3.71%	2.44%	1.23%	2.05%	-3.95%	3.01%
CC[C@@H]1C(=O)OC[C@@H]1Cc1cncn1C	-0.467%	1.71%	-1.24%	-1.88%	0.217%	-0.083%	-2.25%	-1.63%	0.518%	-11.1%
CCOC(=O)OC(C)OC1=C(C(=O)Nc2ccccn2)N(C)S(=O)(=O)c2ccccc21 (stereo not given)	-0.868%	0.235%	-2.67%	-1.56%	-0.486%	-1.42%	-2.72%	-2.47%	-3.26%	-1.05%
C#CCN[C@@H]1CCc2ccccc21	1.3%	4.12%	1.95%	1.74%	3.31%	-0.441%	12.3%	2.79%	1.93%	0.598%
C[C@H]1[C@H](NC(=O)/C(=N\OC(C)(C)C(=O)O)c2csc(N)n2)C(=O)N1S(=O)(=O)O	1.82%	1.51%	2.55%	1.75%	2.62%	1.95%	1.91%	1.35%	3.09%	1.38%
COc1cc(NC(C)CCCN)c2ncccc2c1 (stereo not given)	19.8%	14%	29.6%	24.2%	13%	25.5%	66.1%	25.4%	28.3%	11.9%
N=C(N=C(N)N)N1CCOCC1	0.894%	3.09%	0.853%	1.87%	2.32%	0.804%	0.723%	-0.801%	2.92%	-0.103%
C[C@@H]1C[C@H]2[C@@H]3C[C@H](F)C4=CC(=O)C=C[C@]4(C)[C@@]3(F)[C@@H](O)C[C@]2(C)[C@@]1(O)C(=O)CO	2.44%	5.42%	0.269%	4.89%	3.56%	-0.761%	5.26%	-0.633%	0.461%	-1.67%
Clc1ccc2nsnc2c1NC1=NCCN1	-1.22%	-2.25%	-1.44%	-1.35%	-0.915%	-1.61%	-2.35%	-2.55%	-2.56%	-1.44%
O=C(C1CCCCC1)N1CC(=O)N2CCc3ccccc3C2C1 (stereo not given)	0.382%	3.23%	1.04%	1.99%	2.3%	0.441%	3.24%	-1.19%	3.33%	-0.635%
O.O=[Si]=O.O=[Si]=O.O=[Si]=O.O=[Si]=O.[O]=[Mg].[O]=[Mg].[O]=[Mg]	-0.0369%	-0.00885%	-1.3%	0.668%	1.22%	0.613%	-1.22%	0.589%	0.8%	0.62%
CNCCCC12CCC(c3ccccc31)c1ccccc12	-1.06%	-0.189%	1.34%	-1.84%	-0.798%	-0.808%	27.6%	-1.99%	-4.58%	0.908%
COc1cc2c(cc1OC)C(=O)C(CC1CCN(Cc3ccccc3)CC1)C2 (stereo not given)	4.4%	-6.1%	3.13%	-1.15%	-1.59%	0.576%	9.45%	-1.23%	-7.35%	-4.73%
O=C([O-])[C@H](O)[C@@H](O)[C@H](O)[C@H](O)CO.[Na+]	0.856%	4.24%	2.56%	1.18%	1.7%	0.0619%	3.09%	1.5%	2.94%	-0.611%
CN(C)/N=N/c1[nH]cnc1C(N)=O	5.71%	3.55%	2.2%	3.08%	9.03%	7.4%	4.41%	12.8%	2.55%	0.947%
CCC(=O)O[C@]1(C(=O)SCF)[C@H](C)C[C@H]2[C@@H]3C[C@H](F)C4=CC(=O)C=C[C@]4(C)[C@@]3(F)[C@@H](O)C[C@@]21C	0.571%	2.49%	-1.29%	2.53%	0.688%	-0.734%	2.55%	-3.9%	-0.462%	1.22%
CC(=O)CCCCn1c(=O)c2c(ncn2C)n(C)c1=O	0.465%	1.18%	0.88%	0.578%	2.34%	2%	1.61%	-0.648%	2.85%	0.487%
Nc1ccc(C(=O)NCC(=O)O)cc1	-0.487%	-0.247%	-0.0371%	0.0884%	1.62%	2.81%	-1.34%	1.42%	1.49%	0.0926%

Structure (SMILES)	growth inhibition [1]	growth inhibition [2]	growth inhibition [3]	growth inhibition [4]	growth inhibition [5]	growth inhibition [6]	growth inhibition [7]	growth inhibition [8]	growth inhibition [9]	growth inhibition [10]
CN1C(C(=O)Nc2ccccn2)=C(O)c2sc(Cl)cc2S1(=O)=O	-1.88%	-0.653%	-2.4%	0.761%	-1.26%	-0.605%	-1.13%	-7.21%	-0.634%	2.15%
CNC(=C[N+](=O)[O-])NCCSCc1ccc(CN(C)C)o1	2.69%	2.65%	5.27%	2.2%	4.25%	0.922%	9.82%	1.43%	1.91%	-0.737%
CN(C)C(=O)C(CCN1CCC(O)(c2ccc(Cl)cc2)CC1)(c1ccccc1)c1ccccc1	11.2%	3.96%	9.47%	0.4%	13.9%	9.1%	81.6%	7.8%	3.43%	9.15%
Nc1ccn([C@H]2CC[C@@H](CO)O2)c(=O)n1	1.28%	0.314%	0.245%	2.8%	6.49%	1.48%	17.8%	15.2%	0.499%	1.84%
Clc1ccc(C(Cn2ccnc2)OCc2c(Cl)cccc2Cl)c(Cl)c1 (stereo not given)	2.72%	3.03%	3.97%	3.76%	8.33%	5.87%	4.09%	11.2%	2.55%	10.5%
COc1ccc(-n2nc(C(N)=O)c3c2C(=O)N(c2ccc(N4CCCCC4=O)cc2)CC3)cc1	-1.17%	-0.875%	0.291%	0.547%	1.79%	1.04%	-3.66%	-1.21%	1.14%	0.63%
N=S(=O)(O)Cc1noc2ccccc12	-1.43%	-1.83%	-1.41%	-1.19%	-0.682%	-1.72%	-4.88%	-1.71%	-4.93%	-0.253%
CN(C)CCC(c1ccccc1)c1ccccn1 (stereo not given)	1.43%	4.57%	2.52%	0.794%	3.82%	3.28%	1.8%	1.78%	2.2%	0.511%
C[C@@H]1O[C@@H]1P(=O)(O)O	-0.0235%	-0.548%	-0.0992%	1.37%	2.18%	1.12%	0.39%	-0.299%	0.0548%	1.68%
COc1nc(C)nc(Cl)c1NC1=NCCN1	-1.42%	-1.39%	-1.95%	-1.31%	0.125%	-1.01%	-1.76%	-1.72%	-2.98%	-0.769%
C[C@]12C=CC(=O)C=C1CC[C@H]1[C@@H]3C[C@@H](O)[C@](O)(C(=O)CO)[C@@]3(C)C[C@H](O)[C@@]12F	0.877%	1.05%	-1.73%	3.73%	-0.649%	-0.097%	-1.58%	-3.68%	0.457%	1.54%
O=C(O)c1cc(=O)c2c(OCC(O)COc3cccc4oc(C(=O)O)cc(=O)c34)cccc2o1	-1.5%	1.34%	-1.58%	0.155%	-0.164%	1.99%	-1.63%	-0.417%	-0.328%	1.77%
Cc1cn([C@@H]2C[C@@H](O)[C@H](CO)O2)c(=O)[nH]c1=O	0.778%	-0.0219%	0.328%	-2.07%	-0.771%	-3.82%	1.03%	-0.72%	-10.2%	-2.27%
COc1ccc2cc([C@H](C)C(=O)O)ccc2c1	-0.22%	-1.1%	-0.43%	0.193%	-0.312%	0.298%	0.9%	-2.72%	0.358%	0.579%
CCCCCCNC(=O)n1cc(F)c(=O)[nH]c1=O	5.51%	0.97%	4.27%	14%	6.44%	9.38%	24.6%	11.2%	3.57%	2.43%
CCCCCCCCCCCCCCCC[N+](C)(C)C	27.4%	41.6%	34%	22.2%	48.6%	23.6%	59.5%	36.8%	57.8%	18.1%
Cn1c([N+](=O)[O-])cnc1COC(N)=O	0.121%	3.86%	2.76%	0.536%	2.55%	-0.567%	7.72%	2.41%	2.16%	0.864%
COc1ccccc1OCCNCC(O)COc1cccc2[nH]c3ccccc3c12 (stereo not given)	6.61%	2.55%	3.4%	3.73%	5.74%	4.11%	7.57%	1.9%	5.96%	2.05%
Nc1c2ccccc2nc2ccccc12	17.5%	1.87%	5.31%	20.4%	12.2%	14.7%	58.1%	14.3%	5.87%	0.896%
CC(C)OC(=O)C(C)(C)Oc1ccc(C(=O)c2ccc(Cl)cc2)cc1	3.79%	2.12%	2.17%	2.82%	2.79%	-3.05%	54.6%	1.24%	2.08%	0.0771%
